This is a sample that favours compounds with a hit; in the whole collection about 21% have one here.
Pf growth 48h: inhibits P. falciparum growth in the first generation, 48 h | AID 504832 | 5.9% of 310,000 active | P. falciparum luciferase growth in erythrocytes, 48 h | Potency, µM (highest dose often 28.7 µM), for the others: top-dose activity change, negative = inhibition, usual class: inhibitors; further: potency means the concentration at half of the fitted maximal effect; on the % scale 0 is the no-effect control and ±100 the full control effect
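Luciferase-expressing parasites in RBCs, 2% Hct / 0.1% parasitemia final; RPMI 1640 + 0.5% Albumax; 37 C, 5% CO2, one generation; luminescence read-out, lower signal = inhibition.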
Pf growth 96h: P. falciparum growth inhibition at 96 hours. 6.9% of 320,000 active. Potency, µM (titrated, usually from 28.7 µM), for the others: at the highest dose activity change, negative = inhibition, usual class: inhibitors. AID 504834. P. falciparum luciferase reporter growth, 96 h; further: potency means the concentration at half of the fitted maximal effect; on the % scale 0 is the no-effect control and ±100 the full control effect
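Parasite growth measured via integrated firefly luciferase reporter in P. falciparum. Infected erythrocytes at 2% hematocrit, 0.05% parasitemia final were treated 96 hours at 37 C under 5% CO2, and luminescence was read.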
CHX counter: affects cycloheximide protein synthesis inhibition readout, counter-screen. cell reporter, cycloheximide protein synthesis inhibition counterscreen. max response, %. 12% of 300,000 active. AID 2314; in the data active means max response mostly above about 13%, no sharp cut-off; inactive means mostly below about 14%; further: read at 38.3 µM for the half of the compounds with a filed dose; 0% is about no effect
Shiga inhibitor: Shiga toxin inhibition; Vero cells, Shiga toxin protein synthesis inhibition reporter; inhibition, % at 38.7 µM; 9.2% of 290,000 active; in the data active means inhibition mostly above about 28%, no sharp cut-off; inactive means mostly below about 43%; further: 0% is about no effect
NS1 inh: inhibitors of influenza NS1 protein function | Potency, µM (top dose mostly 46.1 µM), for inactives: top-dose activity, positive = more growth | AID 2326 | 0.4% of 270,000 active; calls by dose curve; further: potency means the concentration at half of the fitted maximal effect; actives are rising curves; nearly all actives have a fitted effect of over 50% in size
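S. cerevisiae expressing influenza A NS1, grown in glucose, washed, then diluted 1:100 into pH 6.0 -URA galactose medium with 23 nl compound. Growth recovery read as OD600; NS1-free strain serves as control.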
* hit, by the source's call; ? = inconclusive; nt = not tested or not shown; [ ] = dose if it differs, or a comment. Unless noted, the call rests on the fitted dose curve; in most records, active means well fitted inhibition curve with a large enough effect; inconclusive means small, poorly fitted or top-dose-only effect, or another doubt; inactive means no such curve, though single readings can be large or run the other way.

SMILES | Pf growth 48h | Pf growth 96h | CHX counter | Shiga inhibitor | NS1 inh
COc1ccc(O)c(C2=Nc3ccccc3N=C(c3ccccc3)C2)c1 | 66% | 91% | 42 | 87 | ?
COCCN=C1N[C@@H](c2ccccc2)C(C(=O)OC)=C(C)N1Cc1ccccc1 | 11% | ? | -2 | -4 | 17%
CC(C)c1ccc(NC(=O)c2cccc(Br)c2)cc1 | 119% | -9% | 36* | 119* | nt
COc1cccc(COC(=O)C2CCN(S(=O)(=O)c3ccc(C)cc3C)CC2)c1OC | -25% | ? | nt | nt | nt
Cn1c2ccccc2c2ncn(CCC3=CCCCC3)c(=O)c21 | ? | ? | 17* | 27 | -56%
CC(C)(C)C1CCC2(CC1)SCC(=O)N2c1ccccc1 (stereo not drawn) | 12µM* | 95% | 1 | -3 | ?
Cc1ccccc1N(C(=O)Cc1c[nH]c2ccccc12)C(C(=O)NC1CCCCC1)c1ccco1 (stereo not drawn) | ? | -4% | -4 | 22 | 8%
CSCCC(NS(=O)(=O)c1ccccc1F)C(=O)N1CCCCCCC1 (stereo not drawn) | -2% | 13% | -4 | -8 | 2%
O=C(NC1CCCCCCC1)c1ccccc1-c1ccccc1 | ? | -21% | -6 | -14 | -9%
O=C(COC(=O)CNC(=O)C1CCCCC1)Nc1ccc2c(c1)OCCO2 | ? | 26% | 26* | 43 | nt
CCOC(=O)c1sc(NC(=O)c2cccc(S(=O)(=O)N3c4ccccc4CC3C)c2)cc1C (stereo not drawn) | 2.9µM* | ? | 12 | 8 | 22%
CC1CCN(C(=O)CNC(=O)c2ccc(Cl)cc2Cl)CC1 | nt | 94% | 27* | 50* | 0%
CCCN(C(=O)COC(=O)CCOc1ccccc1C)c1c(N)n(Cc2ccccc2)c(=O)[nH]c1=O | -10% | 5% | 1 | 15 | 7%
CS(=O)(=O)c1ccc(-c2csc(N3CCC(C(N)=O)CC3)n2)cc1 | 5% | 0% | nt | nt | nt
Cc1ccc(C)n1-c1cccc(S(=O)(=O)N2CCOCC2)c1 | ? | 13µM* | 11 | 7 | nt
COC(=O)C1=C(C)NC2=C(C(=O)C(C(=O)OC)C(c3ccc(OC)cc3)C2)C1c1ccccn1 (stereo not drawn) | ? | ? | -2 | -12 | -4%
CC1=C(C(=O)OCC2CCCO2)C(c2ccccc2OC(C)C)C2=C(CC(c3ccco3)CC2=O)N1 (stereo not drawn) | 3.3µM* | 27% | 1 | -17 | ?
N/C(=N\OC(=O)c1ccc(Cl)cc1)c1ccccn1 | -58% | -138% | 7 | 33 | -161%
Cc1ccc(NC(=O)C(=O)NN=C2CCCC2)cc1C | 54% | 33% | 10* | 40 | 2%
Cc1cccc(OCC(=O)Nc2ccccc2C(F)(F)F)c1 | 41% | 31% | 14 | 81* | 1%
COc1cccc(NC(=O)c2ccc(N3C(=O)C4CC=C(C)CC4C3=O)cc2)c1 (stereo not drawn) | 18% | 1.5µM* | 12 | 57 | -2%
CCOc1ccc(-c2c(C(=O)N/N=C/c3ccc(OC(C)C)cc3)nnn2-c2nonc2N)cc1 | ? | ? | 9 | 15 | 9%
CN(C(=O)COC(=O)C1CCN(S(=O)(=O)c2ccc3c(c2)OCCO3)CC1)C1CCCCC1 | 10% | 11% | nt | nt | nt
O=C1C(=O)N(CCN2CCOCC2)C(c2ccc([N+](=O)[O-])cc2)/C1=C(/O)c1ccc2c(c1)OCO2 (stereo not drawn) | -3% | ? | 16 | 42 | 8%
C#CCOCCOCCOCCNc1nc(N2CCN(C(=O)CCCCCCCCCCNC(=O)[C@H](CO)n3cc(CCCCCN)nn3)CC2)nc(N2CCN(C(=O)CCCCCCCCCCNC(=O)[C@H](CCCN=C(N)N)n3cc(C[C@@H](C)CC)nn3)CC2)n1 | 3.3µM* | 2.6µM* | nt | nt | nt
SMILES | Pf growth 48h | Pf growth 96h | CHX counter | Shiga inhibitor | NS1 inh
CCOC(=O)c1c(NC(=O)Cc2cccs2)sc2c1CCCC2 | -18% | 18% | 1 | -22 | -7%
CC[C@H](C)Cc1cn([C@@H](CCCCN)C(=O)NCCCCCCCCCCC(=O)N2CCNCC2)nn1 | 12µM* | ? | nt | nt | nt
CCCCOc1ccc(-c2nnc(N)s2)cc1 | 2% | ? | 21* | 22 | 0%
CCOC(=O)n1ccn(C)c1=S | 11%[12.8 µM] | -10%[12.8 µM] | nt | nt | nt
Cc1cccnc1CCNC(=O)CC1C(=O)NCCN1CC1CCCCC1 (stereo not drawn) | 9% | -18% | -3 | 4 | 7%
Cc1ccc(C(=O)N/C(=C\c2ccc(-c3ccc([N+](=O)[O-])cc3)o2)C(=O)NC2CCS(=O)(=O)C2)cc1 (stereo not drawn) | -22% | ? | -5 | -8 | -40%
O=C(COC(=O)c1ccco1)c1ccc(F)cc1 | 13% | ? | 55* | 110* | -2%

Bioassay records: PubChem BioAssay, National Center for Advancing Translational Sciences (NCATS)
